Measured values from PubChem BioAssay (EPA / NIEHS).
Results filed as inconclusive are left out. Calls of active or inactive are those of the source. Rule for the calls: active = hit-call score of the fitted dose curve at least 0.9, where 1 is the maximum; inconclusive = response in the unintended direction; inactive = score below 0.9.

Assays:
[1] = target: Androgen Receptor/SRC-1 Co-activator, AR (gene 367) (UniProt P10275); experiment: OT_AR_ARSRC1_0480: Odyssey Thera (OT) 8-hour HEK293T Protein-Complementation Assay for Androgen Receptor/SRC-1 Co-activator (AID 2283354);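 note: hits raise the complementation signal above DMSO so AC50 marks enhancers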
Androgen Receptor/SRC-1 Co-activator, AR (gene 367), sequence (P10275 whole entry, looked up, the tested form may be a part): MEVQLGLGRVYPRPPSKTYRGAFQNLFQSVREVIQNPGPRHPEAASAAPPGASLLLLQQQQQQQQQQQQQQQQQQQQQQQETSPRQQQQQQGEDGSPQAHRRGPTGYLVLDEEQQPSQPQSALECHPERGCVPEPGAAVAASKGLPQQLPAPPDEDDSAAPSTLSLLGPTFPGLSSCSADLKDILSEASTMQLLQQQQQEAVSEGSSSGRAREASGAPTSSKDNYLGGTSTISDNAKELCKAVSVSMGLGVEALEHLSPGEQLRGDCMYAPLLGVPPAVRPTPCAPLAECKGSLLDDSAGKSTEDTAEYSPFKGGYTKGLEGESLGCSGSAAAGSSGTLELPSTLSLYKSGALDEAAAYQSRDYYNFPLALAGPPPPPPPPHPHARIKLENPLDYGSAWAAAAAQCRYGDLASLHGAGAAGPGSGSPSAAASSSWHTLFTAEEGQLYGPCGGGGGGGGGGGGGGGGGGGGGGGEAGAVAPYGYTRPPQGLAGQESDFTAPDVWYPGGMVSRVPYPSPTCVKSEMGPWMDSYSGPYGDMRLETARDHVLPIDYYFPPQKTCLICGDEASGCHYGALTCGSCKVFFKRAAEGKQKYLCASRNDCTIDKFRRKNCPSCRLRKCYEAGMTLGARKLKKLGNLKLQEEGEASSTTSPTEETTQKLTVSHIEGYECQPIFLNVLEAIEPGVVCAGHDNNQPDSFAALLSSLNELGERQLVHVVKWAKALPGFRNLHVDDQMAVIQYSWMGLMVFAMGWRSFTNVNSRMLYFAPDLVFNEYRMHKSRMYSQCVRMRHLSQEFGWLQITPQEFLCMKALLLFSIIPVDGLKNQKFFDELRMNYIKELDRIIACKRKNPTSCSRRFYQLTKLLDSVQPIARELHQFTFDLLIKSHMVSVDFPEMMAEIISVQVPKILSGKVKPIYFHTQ
Procedure, shortened: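 After 8 h dosing, stably expressing HEK293T cells with split-Venus AR/SRC-1 fusions were imaged (488, 635nm). The 488nm N/C ratio per image gave the endpoint, analysed in the positive direction against DMSO.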

[2] = target: human Norepinephrine Transporter (NET), SLC6A2 (gene 6530) (UniProt P23975); experiment: NVS_TR_hNET: NovaScreen (NVS) Transporter Assay for human Norepinephrine Transporter (NET) (AID 2283377);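 note: cell-free membrane protein extracted from CHO cells expressing human NET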;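 for AC50: displacement of radioligand from human NET seen as loss of scintillation signal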
Procedure, shortened: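 In this cell-free binding screen, chemicals at 25 uM (duplicate) compete with a radioligand for CHO-derived human NET over 1 hour, with filter-based radiodetection.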

[3] = target: Estrogen receptor beta (Homo sapiens) (UniProt Q92731); experiment: OT_ER_ERbERb_0480: Odyssey Thera (OT) 8-hour HEK293T Protein-Complementation Assay for Estrogen Receptor-beta/-beta Homodimer (AID 2283357);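 note: active means signal gain over DMSO baseline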
Procedure, shortened: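 Fluorescence gain from complemented reporter fragments on ER-beta LBD homodimer in HEK293T was quantified against DMSO controls after 8 h treatment, fixation in 4% formaldehyde and Draq5 staining.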

[4] = target: human Peroxisome Proliferator-activated Receptor alpha (PPARa), PPARA (gene 5465) (UniProt Q07869); experiment: NVS_NR_hPPARa: NovaScreen (NVS) Nuclear Receptor Binding Assay for human Peroxisome Proliferator-activated Receptor alpha (PPARa) (AID 2283359);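 note: activity means loss of TR-FRET signal versus DMSO baseline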
Procedure, shortened: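 One-hour incubation, cell-free extracted protein, TR-FRET binding readout; signal loss vs DMSO scored. Screen: 25 uM duplicates, confirmatory dose series for actives.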

[5] = target: human Thyroid Receptor Alpha (TRa), THRA (gene 7067) (UniProt P10827); experiment: NVS_NR_hTRa_Antagonist: NovaScreen (NVS) Nuclear Receptor Binding Assay for human Thyroid Receptor Alpha Antagonism (TRa) (AID 2283362);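 note: activity is loss of signal relative to DMSO baseline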
Procedure, shortened: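 Actives from a duplicate 25 uM single-point screen were retested in concentration series. The cell-free antagonist-format binding assay was read by AlphaLISA chemiluminescence at 1 h, scored as signal loss relative to DMSO.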

[6] = target: rat Androgen Receptor (AR), Ar (gene 24208) (UniProt P15207); experiment: NVS_NR_rAR: NovaScreen (NVS) Nuclear Receptor Binding Assay for rat Androgen Receptor (AR) (AID 2283366)
Procedure, shortened: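 Actives from a duplicate single-concentration (25 uM) primary run went on to concentration series. Displacement of radioligand was counted by filtration and scintillation, 18 h post-dose, using prostate extracts from testosterone-pretreated rats, with DMSO as baseline.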

[7] = target: Norway rat Vesicular Monoamine Transporter (VMAT2), neurotransmitter transporter, Slc18a2 (gene 25549) (UniProt Q01827); experiment: NVS_TR_rVMAT2: NovaScreen (NVS) Transporter Assay for Norway rat Vesicular Monoamine Transporter (VMAT2), neurotransmitter transporter (AID 2283376);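 note: actives lower the bound radioligand signal below the DMSO level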
Norway rat Vesicular Monoamine Transporter (VMAT2), neurotransmitter transporter, Slc18a2 (gene 25549), sequence (Q01827 whole entry, looked up): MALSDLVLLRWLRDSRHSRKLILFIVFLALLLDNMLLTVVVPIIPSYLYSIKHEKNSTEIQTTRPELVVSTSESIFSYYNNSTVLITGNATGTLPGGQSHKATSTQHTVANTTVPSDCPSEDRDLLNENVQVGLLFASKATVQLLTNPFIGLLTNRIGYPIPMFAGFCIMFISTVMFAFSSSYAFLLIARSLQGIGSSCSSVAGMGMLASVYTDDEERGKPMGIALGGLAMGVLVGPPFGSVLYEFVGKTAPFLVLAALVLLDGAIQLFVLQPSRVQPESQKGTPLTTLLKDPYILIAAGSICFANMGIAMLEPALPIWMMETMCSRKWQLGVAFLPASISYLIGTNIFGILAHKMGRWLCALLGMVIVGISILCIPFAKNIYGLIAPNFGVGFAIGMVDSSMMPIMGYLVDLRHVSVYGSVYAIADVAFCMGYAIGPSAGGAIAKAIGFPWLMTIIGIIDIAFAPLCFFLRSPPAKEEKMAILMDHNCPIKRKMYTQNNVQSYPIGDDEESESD
Procedure, shortened: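 Binding endpoint from rat forebrain tissue, cell-free; 1 h incubation; filtered radioligand counted; 25 uM duplicate primary then dose series; DMSO negative control.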

[8] = target: Estrogen receptor (Homo sapiens) + Estrogen receptor beta (Homo sapiens) (UniProt P03372+Q92731); experiment: OT_ER_ERaERb_1440: Odyssey Thera (OT) 24-hour HEK293T Protein-Complementation Assay for Estrogen Receptor-alpha/-beta Homodimer (AID 2283356);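 note: heteromer of ER alpha and ER beta binding domains; hits raise reporter fluorescence and both agonists and antagonists give an increase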
Procedure, shortened: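 Fragment complementation between ER alpha (310-547) and ER beta (263-489) ligand-binding domains in HEK293T cells; signal read 24 h post-dosing by laser scanning cytometer. Gain of fluorescence relative to DMSO fitted.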

[9] = target: Glucocorticoid receptor (Homo sapiens) (UniProt P04150); experiment: NVS_NR_hGR: NovaScreen (NVS) Nuclear Receptor Binding Assay for human Glucocorticoid Receptor (GR) (AID 2283363);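 for AC50: activity is loss of specific radioligand binding signal relative to DMSO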
Glucocorticoid receptor (Homo sapiens), sequence (P04150 whole entry, looked up): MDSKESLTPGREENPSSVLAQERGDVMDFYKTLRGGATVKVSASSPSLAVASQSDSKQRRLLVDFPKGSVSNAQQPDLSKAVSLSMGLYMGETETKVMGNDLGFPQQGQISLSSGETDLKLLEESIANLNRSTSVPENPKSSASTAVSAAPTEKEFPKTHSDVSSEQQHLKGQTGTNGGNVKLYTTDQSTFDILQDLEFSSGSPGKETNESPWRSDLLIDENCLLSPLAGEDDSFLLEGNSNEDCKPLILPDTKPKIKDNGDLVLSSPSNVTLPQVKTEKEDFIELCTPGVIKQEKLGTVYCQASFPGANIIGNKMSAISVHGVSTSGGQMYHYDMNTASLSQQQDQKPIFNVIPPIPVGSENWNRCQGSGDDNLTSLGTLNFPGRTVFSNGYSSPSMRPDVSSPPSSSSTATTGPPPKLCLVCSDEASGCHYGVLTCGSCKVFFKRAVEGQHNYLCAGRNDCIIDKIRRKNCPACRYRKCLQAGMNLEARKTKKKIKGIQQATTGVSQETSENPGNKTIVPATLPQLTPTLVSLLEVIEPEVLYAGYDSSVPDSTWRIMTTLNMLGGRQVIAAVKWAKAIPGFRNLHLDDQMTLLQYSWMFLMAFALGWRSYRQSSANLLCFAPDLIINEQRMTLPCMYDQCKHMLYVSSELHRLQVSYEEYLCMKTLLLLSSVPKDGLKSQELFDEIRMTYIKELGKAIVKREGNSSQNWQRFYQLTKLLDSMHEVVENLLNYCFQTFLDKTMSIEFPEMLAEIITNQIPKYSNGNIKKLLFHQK
Procedure, shortened: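 Single-readout cell-free binding: radioligand plus extracted receptor, 16-hour dosing, filter radiodetection; 25 uM duplicate primary, concentration series secondary.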

[10] = target: human Serotonin Transporter (SERT), SLC6A4 (gene 6532) (UniProt P31645); experiment: NVS_TR_hSERT: NovaScreen (NVS) Transporter Assay for human Serotonin Transporter (SERT) (AID 2283372)
human Serotonin Transporter (SERT), SLC6A4 (gene 6532), sequence (P31645 whole entry, looked up): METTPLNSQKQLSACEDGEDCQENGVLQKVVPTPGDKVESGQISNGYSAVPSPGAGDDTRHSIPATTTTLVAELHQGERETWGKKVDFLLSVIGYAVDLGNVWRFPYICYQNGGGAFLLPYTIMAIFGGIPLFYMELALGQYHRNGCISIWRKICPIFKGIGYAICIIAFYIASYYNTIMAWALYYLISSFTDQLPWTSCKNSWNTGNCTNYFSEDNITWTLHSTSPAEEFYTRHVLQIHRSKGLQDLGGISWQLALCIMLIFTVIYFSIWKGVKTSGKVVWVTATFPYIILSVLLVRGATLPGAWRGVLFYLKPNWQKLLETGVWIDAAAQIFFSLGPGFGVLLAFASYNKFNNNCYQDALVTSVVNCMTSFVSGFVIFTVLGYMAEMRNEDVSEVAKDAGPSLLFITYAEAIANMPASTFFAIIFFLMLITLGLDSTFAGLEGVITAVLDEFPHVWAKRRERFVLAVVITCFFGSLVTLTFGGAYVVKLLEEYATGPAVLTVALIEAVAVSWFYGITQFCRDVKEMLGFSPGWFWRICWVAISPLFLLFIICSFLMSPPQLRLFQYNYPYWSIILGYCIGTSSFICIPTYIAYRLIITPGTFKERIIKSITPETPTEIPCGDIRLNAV
Procedure, shortened: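 Human platelet membrane preparation; displacement of radioligand from serotonin transporter measured after 1 h by filtration and scintillation counting. Single 25 uM duplicate screen, then concentration series for actives, with DMSO as negative baseline.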

[11] = tested on: guinea pig Dopamine Transporter (DAT), gene 100714898; experiment: NVS_TR_gDAT: NovaScreen (NVS) Transporter Assay for guinea pig Dopamine Transporter (DAT) (AID 2283369);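 note: active compounds lower bound radioligand signal relative to DMSO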
Procedure, shortened: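 Radioligand displacement on membranes from guinea pig striatum, 2 h exposure, bound label counted by filtration and scintillation. Tested at 25 uM in duplicate, then actives in concentration series to 50 uM; DMSO as negative control.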

PGR (gene 5241) = PGR (gene 5241) (UniProt P06401); experiment: NVS_NR_hPR: NovaScreen (NVS) Nuclear Receptor Binding Assay for human Progestron Receptor (PR) (AID 2283360);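 note: active means loss of bound radioligand signal versus DMSO baseline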
PGR (gene 5241), sequence (P06401 whole entry, looked up): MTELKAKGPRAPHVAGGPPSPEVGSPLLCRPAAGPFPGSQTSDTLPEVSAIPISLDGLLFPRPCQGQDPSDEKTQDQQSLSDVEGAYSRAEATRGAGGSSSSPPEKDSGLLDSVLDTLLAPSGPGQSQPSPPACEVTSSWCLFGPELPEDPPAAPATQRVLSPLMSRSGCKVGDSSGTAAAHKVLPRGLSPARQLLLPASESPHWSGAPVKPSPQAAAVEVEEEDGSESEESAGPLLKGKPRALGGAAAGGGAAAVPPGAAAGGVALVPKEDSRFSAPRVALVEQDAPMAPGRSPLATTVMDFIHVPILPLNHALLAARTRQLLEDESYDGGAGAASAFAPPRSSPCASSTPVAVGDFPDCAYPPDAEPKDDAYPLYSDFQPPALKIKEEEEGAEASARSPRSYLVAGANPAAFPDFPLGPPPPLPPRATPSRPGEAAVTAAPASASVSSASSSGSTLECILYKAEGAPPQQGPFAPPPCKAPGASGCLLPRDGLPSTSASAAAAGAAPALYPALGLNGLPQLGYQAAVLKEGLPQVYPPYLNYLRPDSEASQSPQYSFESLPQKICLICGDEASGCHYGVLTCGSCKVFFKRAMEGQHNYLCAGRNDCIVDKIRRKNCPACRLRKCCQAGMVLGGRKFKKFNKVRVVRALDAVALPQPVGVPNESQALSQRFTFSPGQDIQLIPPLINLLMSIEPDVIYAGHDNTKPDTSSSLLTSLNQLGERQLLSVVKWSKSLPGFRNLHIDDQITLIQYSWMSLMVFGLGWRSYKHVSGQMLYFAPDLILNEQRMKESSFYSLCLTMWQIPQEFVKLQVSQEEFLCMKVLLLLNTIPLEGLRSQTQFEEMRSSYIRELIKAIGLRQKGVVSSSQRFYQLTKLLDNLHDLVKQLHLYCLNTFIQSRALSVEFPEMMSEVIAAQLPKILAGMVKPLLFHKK
Procedure, shortened: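 T47D-derived receptor preparation, cell-free, with tritiated or iodinated radioligand displacement measured by scintillation 18 h post-dosing. Single 25 uM duplicate screen, then concentration series; signal loss relative to DMSO.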

[12] = target: guinea pig Sigma Receptor, Non-selective Binding, SIGMAR1 (gene 100135589) (UniProt Q60492); experiment: NVS_OR_gSIGMA_NonSelective: NovaScreen (NVS) Nuclear Receptor Binding Assay for guinea pig Sigma Receptor, Non-selective Binding (AID 2283367)
Procedure, shortened: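 Test chemicals were screened in duplicate at 25 uM, then in concentration series if active, against radioligand binding to guinea pig brain membranes; filtration and scintillation counting at 1 h measured remaining bound ligand.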

[13] = tested on: rat Norepinephrine Transporter (NET), gene 83511; experiment: NVS_TR_rNET: NovaScreen (NVS) Transporter Assay for rat Norepinephrine Transporter (NET) (AID 2283373)
Procedure, shortened: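 Competitive radioligand displacement at the rat NET using forebrain membrane preparations, 1 h incubation, filter-based scintillation readout. Primary testing in duplicate at a single 25 uM concentration; confirmed actives retested across concentrations.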

[14] = target: Retinoic acid receptor alpha (Homo sapiens) (UniProt P10276); experiment: NVS_NR_hRAR_Antagonist: NovaScreen (NVS) Nuclear Receptor Binding Assay for human Retinoic Acid Alpha Receptor Antagonism (RAR) (AID 2283358)
Retinoic acid receptor alpha (Homo sapiens), sequence (P10276 whole entry, looked up): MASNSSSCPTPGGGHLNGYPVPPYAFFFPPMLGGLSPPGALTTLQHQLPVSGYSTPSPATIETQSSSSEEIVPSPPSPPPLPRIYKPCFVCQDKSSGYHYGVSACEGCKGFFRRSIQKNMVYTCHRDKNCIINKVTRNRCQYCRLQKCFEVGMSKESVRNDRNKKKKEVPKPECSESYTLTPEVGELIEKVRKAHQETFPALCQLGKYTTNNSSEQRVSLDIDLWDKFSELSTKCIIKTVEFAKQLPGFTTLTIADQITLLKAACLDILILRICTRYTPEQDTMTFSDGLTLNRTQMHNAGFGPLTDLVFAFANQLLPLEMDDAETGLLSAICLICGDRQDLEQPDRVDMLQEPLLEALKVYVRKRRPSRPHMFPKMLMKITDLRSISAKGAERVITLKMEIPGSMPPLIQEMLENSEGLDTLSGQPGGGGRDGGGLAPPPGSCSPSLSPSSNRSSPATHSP
Procedure, shortened: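 Chemicals were first tested in duplicate at 25 uM, then actives in concentration series, in a cell-free TR-FRET antagonist binding format. Measurements were taken 2 hours after dosing and loss of signal was evaluated against DMSO controls.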

[15] = target: Retinoic acid receptor alpha (Homo sapiens) (UniProt P10276); experiment: NVS_NR_hRARa_Agonist: NovaScreen (NVS) Nuclear Receptor Binding Assay for human Retinoic Acid Alpha Receptor Agonism (RAR) (AID 2283361)
Procedure, shortened: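 Compounds screened at 25 uM, duplicate, then in concentration series if active. Detection: TR-FRET gain of signal versus DMSO after 2 h with cell-free extracted RARα.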

[16] = target: rat Serotonin Transporter (SERT), Slc6a4 (gene 25553) (UniProt P31652); experiment: NVS_TR_rSERT: NovaScreen (NVS) Transporter Assay for rat Serotonin Transporter (SERT) (AID 2283375)
rat Serotonin Transporter (SERT), Slc6a4 (gene 25553), sequence (P31652 whole entry, looked up): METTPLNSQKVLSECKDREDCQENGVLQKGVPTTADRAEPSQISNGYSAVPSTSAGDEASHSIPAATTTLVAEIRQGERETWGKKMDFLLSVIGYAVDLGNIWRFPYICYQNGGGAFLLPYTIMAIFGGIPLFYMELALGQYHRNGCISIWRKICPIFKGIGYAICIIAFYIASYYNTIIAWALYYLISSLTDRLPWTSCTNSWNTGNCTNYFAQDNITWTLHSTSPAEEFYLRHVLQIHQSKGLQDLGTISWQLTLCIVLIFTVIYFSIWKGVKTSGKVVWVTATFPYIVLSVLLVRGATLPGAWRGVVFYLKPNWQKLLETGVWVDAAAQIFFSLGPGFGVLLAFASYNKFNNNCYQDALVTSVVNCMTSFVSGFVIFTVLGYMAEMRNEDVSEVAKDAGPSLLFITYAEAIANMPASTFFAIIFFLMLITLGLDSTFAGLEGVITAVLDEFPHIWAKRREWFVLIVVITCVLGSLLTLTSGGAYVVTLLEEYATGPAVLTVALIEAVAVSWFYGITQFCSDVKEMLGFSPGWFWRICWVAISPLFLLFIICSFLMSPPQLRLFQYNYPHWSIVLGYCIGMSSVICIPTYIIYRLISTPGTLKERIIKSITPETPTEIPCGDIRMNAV
Procedure, shortened: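 Radioligand binding with competitive displacement on rat forebrain membrane preparations, counted by filtration and scintillation after 1 h. Primary single-point duplicates at 25 uM; active chemicals followed up in concentration-response. DMSO served as baseline.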

[17] = target: Nuclear receptor subfamily 1 group I member 2 (Homo sapiens) (UniProt O75469); experiment: NVS_NR_hPXR: NovaScreen (NVS) Nuclear Receptor Binding Assay for human Pregnane X Receptor (PXR) (AID 2283365);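 note: a drop in FRET signal versus DMSO baseline means the compound binds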
Procedure, shortened: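 Human PXR binding measured by TR-FRET in a cell-free format, 2 h exposure. Single-concentration duplicates at 25 uM preceded concentration-response retests of actives; endpoint fitted positively relative to DMSO, loss of signal indicating binding.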

SMILES: Nc1ccc(Cl)cc1N
- outcome [1]: inactive
- AC50 [2]: 38.9 µM (active)

SMILES: Cc1cc(N=Nc2ccccc2C)ccc1N
- AC50 [1]: 67.5 µM (active)
- AC50 [3]: 12.1 µM (active)
- outcome [4]: inactive
- outcome [5]: inactive
- outcome [6]: inactive
- AC50 [2]: 12.4 µM (active)

SMILES: CC(C)(OOC(C)(C)c1ccccc1)c1ccccc1
- AC50 [1]: 71.1 µM (active)
- AC50 [3]: 3.31 µM (active)
- outcome [7]: inactive

SMILES: [O-][Cl+]O
- outcome [8]: inactive
- outcome [3]: inactive

SMILES: Cn1cc(-c2ccccc2)c(=O)c(-c2cccc(C(F)(F)F)c2)c1
- outcome [9]: inactive
- outcome [10]: inactive

SMILES: Clc1ccc(Cl)c(Cl)c1
- outcome [3]: inactive

SMILES: Nc1ccc(Oc2ccc(N)cc2)cc1
- outcome [3]: inactive
- outcome [4]: inactive
- AC50 [11]: 2.99 µM (active)

SMILES: C1=Cc2cccc3cccc1c23
- outcome (PGR (gene 5241)): inactive

SMILES: Cc1ccc(N)c(N)c1
- outcome [3]: inactive
- AC50 [2]: 16.4 µM (active)

SMILES: CCCCOC(=O)c1ccccc1C(=O)OCc1ccccc1
- AC50 [3]: 12.6 µM (active)
- outcome [4]: inactive
- outcome [12]: inactive
- outcome [7]: inactive

SMILES: O=[N+]([O-])c1ccc(Oc2ccc(Cl)cc2Cl)cc1
- outcome [3]: inactive
- outcome [9]: inactive
- outcome [11]: inactive
- outcome [10]: inactive

SMILES: Oc1ccc2ccc3cccc4ccc1c2c34
- AC50 [3]: 12.3 µM (active)
- outcome [4]: inactive
- outcome (PGR (gene 5241)): inactive
- AC50 [9]: 4.96 µM (active)

SMILES: N#CC(Br)(Br)C(N)=O
- outcome [12]: inactive

SMILES: Nc1ccc(Cc2ccc(N)cc2)cc1
- outcome [11]: inactive
- outcome [13]: inactive

SMILES: [As]#[In]
- outcome (PGR (gene 5241)): inactive

SMILES: CCN(CC)N=O
- outcome [14]: inactive
- outcome [4]: inactive

SMILES: Cc1ccc(N=C=O)cc1N=C=O
- outcome (PGR (gene 5241)): inactive

SMILES: Cc1cccc(N)c1N
- outcome [3]: inactive
- outcome [4]: inactive
- outcome [15]: inactive
- AC50 [2]: 5.57 µM (active)

SMILES: O=C(N[C@H](c1ccccc1)[C@@H]1CN2CCC1CC2)c1c(Cl)ccc(C(F)(F)F)c1Cl
- outcome [3]: inactive
- AC50 [12]: 22.3 µM (active)
- AC50 [11]: 29.9 µM (active)
- AC50 [10]: 1.52 µM (active)
- AC50 [13]: 26.4 µM (active)
- AC50 [16]: 0.359 µM (active)
- AC50 [2]: 13.3 µM (active)

SMILES: C=CCc1ccc2c(c1)OCO2
- outcome [3]: inactive
- outcome [4]: inactive
- AC50 [12]: 11.6 µM (active)
- outcome [7]: inactive

SMILES: COC(=O)c1ccccc1N
- outcome [3]: inactive
- outcome [16]: inactive
- outcome [7]: inactive

SMILES: O=C(O)C1C2CCC(O2)C1C(=O)O (configuration not stated)
- outcome [4]: inactive

SMILES: Clc1ccc(C(c2ccc(Cl)cc2)C(Cl)Cl)cc1
- outcome [4]: inactive
- outcome [5]: inactive

SMILES: CS(=O)(=O)NC(=O)c1cc(Oc2ccc(C(F)(F)F)cc2Cl)ccc1[N+](=O)[O-]
- outcome [4]: inactive

SMILES: CCOC(=O)[C@]1(c2ccccc2)Oc2ccccc2[C@@H]1N
- outcome [4]: inactive
- AC50 [9]: 25 µM (active)
- AC50 [12]: 0.0612 µM (active)
- AC50 [11]: 5.45 µM (active)
- AC50 [10]: 2.56 µM (active)
- AC50 [13]: 5.35 µM (active)
- AC50 [16]: 1.23 µM (active)
- AC50 [2]: 1.56 µM (active)

SMILES: c1ccc2c(c1)oc1ccccc12
- outcome [3]: inactive

SMILES: c1ccc(NNc2ccccc2)cc1
- outcome [3]: inactive
- outcome [4]: inactive

SMILES: CN(C)c1ccccc1
- outcome [3]: inactive

SMILES: CN(C)C(=O)Nc1ccc(Cl)cc1
- outcome [3]: inactive

SMILES: O=C(Oc1ccc(Br)cc1)N1CCN2CCC1CC2
- AC50 [11]: 7.13 µM (active)
- AC50 [10]: 1.91 µM (active)
- AC50 [16]: 1.01 µM (active)
- AC50 [2]: 12.8 µM (active)

SMILES: Oc1ccccc1Cl
- outcome [4]: inactive

SMILES: c1ccc2c(c1)-c1cccc3cccc-2c13
- AC50 [3]: 37 µM (active)
- outcome (PGR (gene 5241)): inactive
- outcome [15]: inactive

SMILES: CCN(CC)CCO
- outcome [3]: inactive
- outcome (PGR (gene 5241)): inactive

SMILES: O=Cc1ccco1
- outcome (PGR (gene 5241)): inactive
- outcome [10]: inactive

SMILES: CCC(C)c1ccc(O)cc1 (configuration not stated)
- AC50 [3]: 16.3 µM (active)
- AC50 [11]: 4.96 µM (active)
- outcome [13]: inactive
- outcome [7]: inactive
- AC50 [2]: 9.53 µM (active)

SMILES: COP(=S)(OC)SCN1C(=O)c2ccccc2C1=O
- outcome [3]: inactive
- AC50 [2]: 2.04 µM (active)

SMILES: CCCCCCCCOC(=O)c1ccc(C(=O)OCCCCCCCC)c(C(=O)OCCCCCCCC)c1
- outcome [3]: inactive
- outcome (PGR (gene 5241)): inactive
- outcome [7]: inactive

SMILES: CN(C)[C@@H]1C(=O)C(C(N)=O)=C(O)[C@@]2(O)C(=O)C3=C(O)c4c(O)cccc4[C@@](C)(O)[C@H]3C[C@@H]12
- AC50 [9]: 15.9 µM (active)
- outcome [2]: inactive

SMILES: CC(C)(C)OOC(=O)c1ccccc1
- outcome [3]: inactive
- outcome [4]: inactive
- outcome [17]: inactive
- outcome [2]: inactive

SMILES: CC(C)(C)C(O)(CCc1ccc(Cl)cc1)Cn1cncn1 (configuration not stated)
- outcome [12]: inactive
- AC50 [11]: 8.79 µM (active)
- AC50 [2]: 14.3 µM (active)
